Test results as given in PubChem BioAssay.
Values joined by “and” are separate entries in the source; they are usually repeats but may differ in a detail not shown here. Equal values may be shown once.

Assays:
[1] = test system: Botulinum neurotoxin type F light chain protease (Clostridium botulinum); test: Clostridium botulinum type F light chain protease inhibitors, microsphere substrate cleavage, validation (AID 588459); settings: multiplex microsphere protease substrate cleavage assay, flow cytometry; at 10 µM; hits give high values
[2] = target: Botulinum neurotoxin type A (Clostridium botulinum) (UniProt P0DPI0); test: BoNT/A light chain protease inhibitors, biochemical, multiplex microsphere flow cytometry, validation set (AID 588460); settings: at 10 µM, hits give high values
Sequence of Botulinum neurotoxin type A (Clostridium botulinum) (P0DPI0 whole entry, looked up): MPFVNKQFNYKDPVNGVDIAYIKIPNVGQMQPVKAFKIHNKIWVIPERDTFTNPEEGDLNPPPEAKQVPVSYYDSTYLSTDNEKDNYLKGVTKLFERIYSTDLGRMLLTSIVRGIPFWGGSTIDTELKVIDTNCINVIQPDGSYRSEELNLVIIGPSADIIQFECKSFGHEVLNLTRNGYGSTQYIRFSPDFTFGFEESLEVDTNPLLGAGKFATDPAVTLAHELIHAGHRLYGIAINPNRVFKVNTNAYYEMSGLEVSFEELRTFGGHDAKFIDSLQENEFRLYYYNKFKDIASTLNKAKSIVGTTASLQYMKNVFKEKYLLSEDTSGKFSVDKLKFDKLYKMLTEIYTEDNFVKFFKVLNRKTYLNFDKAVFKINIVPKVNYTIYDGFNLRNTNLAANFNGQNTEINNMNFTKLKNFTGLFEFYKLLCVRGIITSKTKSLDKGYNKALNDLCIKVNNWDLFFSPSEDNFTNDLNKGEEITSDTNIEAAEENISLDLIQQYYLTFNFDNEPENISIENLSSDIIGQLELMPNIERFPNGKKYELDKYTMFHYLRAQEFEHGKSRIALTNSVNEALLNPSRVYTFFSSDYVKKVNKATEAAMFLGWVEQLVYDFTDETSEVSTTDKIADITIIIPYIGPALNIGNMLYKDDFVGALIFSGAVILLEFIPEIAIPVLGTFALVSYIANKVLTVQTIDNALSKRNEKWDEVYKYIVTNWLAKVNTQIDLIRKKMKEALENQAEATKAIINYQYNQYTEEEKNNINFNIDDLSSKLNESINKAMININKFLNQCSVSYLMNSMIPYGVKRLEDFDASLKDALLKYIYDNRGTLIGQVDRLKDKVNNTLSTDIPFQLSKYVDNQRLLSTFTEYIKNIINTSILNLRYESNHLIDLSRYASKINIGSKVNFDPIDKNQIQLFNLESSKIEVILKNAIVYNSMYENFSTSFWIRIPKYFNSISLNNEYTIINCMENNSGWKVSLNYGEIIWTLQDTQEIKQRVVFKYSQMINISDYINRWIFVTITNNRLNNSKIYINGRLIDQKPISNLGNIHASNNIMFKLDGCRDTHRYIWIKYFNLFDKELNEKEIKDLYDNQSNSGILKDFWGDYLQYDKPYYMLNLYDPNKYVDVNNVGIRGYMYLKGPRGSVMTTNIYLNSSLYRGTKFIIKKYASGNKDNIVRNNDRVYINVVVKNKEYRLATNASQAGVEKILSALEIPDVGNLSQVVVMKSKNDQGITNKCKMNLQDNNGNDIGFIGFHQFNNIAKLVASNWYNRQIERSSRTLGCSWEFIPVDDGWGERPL

[3] = target: Lethal factor (Bacillus anthracis) (UniProt P15917); test: Bacillus anthracis lethal factor inhibition, microsphere flow cytometry protease assay, validation at 10 µM (AID 588461); settings: multiplex microsphere protease cleavage assay, hits give high values
Sequence of Lethal factor (Bacillus anthracis) (P15917 whole entry, looked up): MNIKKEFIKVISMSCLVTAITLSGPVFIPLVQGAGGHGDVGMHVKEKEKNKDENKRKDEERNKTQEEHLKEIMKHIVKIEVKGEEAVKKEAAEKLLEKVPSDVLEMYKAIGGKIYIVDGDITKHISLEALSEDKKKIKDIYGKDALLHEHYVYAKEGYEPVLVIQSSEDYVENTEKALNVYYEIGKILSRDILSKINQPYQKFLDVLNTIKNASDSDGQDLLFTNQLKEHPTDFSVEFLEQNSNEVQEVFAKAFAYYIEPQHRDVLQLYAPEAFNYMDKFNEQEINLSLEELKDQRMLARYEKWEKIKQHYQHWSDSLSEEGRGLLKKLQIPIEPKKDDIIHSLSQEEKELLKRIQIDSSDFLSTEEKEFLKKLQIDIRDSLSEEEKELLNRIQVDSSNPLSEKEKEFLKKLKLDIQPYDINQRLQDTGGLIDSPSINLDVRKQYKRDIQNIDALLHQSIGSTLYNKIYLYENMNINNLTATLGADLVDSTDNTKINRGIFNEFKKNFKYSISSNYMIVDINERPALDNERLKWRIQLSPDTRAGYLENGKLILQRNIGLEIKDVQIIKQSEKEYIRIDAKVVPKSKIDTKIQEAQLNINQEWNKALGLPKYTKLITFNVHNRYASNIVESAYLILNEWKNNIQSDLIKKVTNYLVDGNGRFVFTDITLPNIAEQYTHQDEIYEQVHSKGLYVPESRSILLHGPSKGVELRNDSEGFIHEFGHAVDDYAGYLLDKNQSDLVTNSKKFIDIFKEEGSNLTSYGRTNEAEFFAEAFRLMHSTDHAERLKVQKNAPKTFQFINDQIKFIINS

Measured: inhibition

COc1ccc(C2=CC(=O)C=CC2=O)cc1
inactive: [1] -4.7% | [2] -1.3% | [3] -4.1%

Cc1ccnc(NS(=O)(=O)c2ccc(N)cc2)n1
inactive: [1] 5.2% | [2] -0.3% | [3] -1.5%

CN(C)CCOC(c1ccccc1)c1ccccc1 (tested in a mixture with another compound)
inactive: [1] 1.8% | [2] -2.5% | [3] -6.7%

O=C(NCCc1nc2ccccc2[nH]1)c1cccc(Br)c1
inactive: [1] -3.2% | [2] -1.3% | [3] -7.9%

Cc1ccc(N(CC2=NCCN2)c2cccc(O)c2)cc1
inactive: [1] -1.3% and 3.1% and -7.5% | [2] -1.3% and -1.2% and -1.7% | [3] -2.4% and -9.5% and -5.2%

CN1CCc2c(n(CC(O)CN(CCO)CCO)c3ccccc23)C1=O (centres undefined)
inactive: [1] -0.1% | [2] 0.2% | [3] -3.6%

CCOC(=O)c1cc2cc3ccccc3cc2[nH]1
inactive: [1] 3.4% | [2] -0.1% | [3] 5.8%

CCOc1cc2c(cc1OCC)C(c1ccccc1)N(c1ccc(C(=O)O)cc1)C(=O)C2 (centres undefined)
inactive: [1] -1.8% | [2] -0.7% | [3] -5.2%

COc1cc(OC)cc(C(=O)N[C@@H](CCSC)c2nc3ccccc3[nH]2)c1
inactive: [1] 0.7% | [2] 0.8% | [3] -0.7%

COc1cc2c(cc1OC)C(Cc1ccc(O)cc1)N(C)CC2 (centres undefined)
inactive: [1] 2.2% | [2] 0% | [3] -0.9%

Cc1ccc(-c2nn(-c3cccc(F)c3)cc2CN2CCN(c3ccccn3)CC2)o1
inactive: [1] -0.1% | [2] -0.9% | [3] -6.4%

O=C1ON=C(c2ccc(Cl)cc2)/C1=C/c1ccc(O)cc1
inactive: [1] -0.3% | [2] -2.3% | [3] -7.8%

CCOC(=O)N1c2ccccc2C=CC1OCC (centres undefined)
inactive: [1] -1.1% | [2] -0.5% | [3] 3.6%

COC(=O)[C@@H](N)CS
inactive: [1] 2.1% | [2] -1.9% | [3] -1.2%

COC(=O)c1[nH]c2ccc(C)cc2c1NC(=O)CN1CCc2cc(OC)c(OC)cc2C1
inactive: [1] -1.9% | [2] -1.7% | [3] 2.1%

O=C(NCCc1cccc(F)c1)[C@@H]1CSC2c3ccccc3C(=O)N21 (some centres undefined)
inactive: [1] 0.2% | [2] -0.3% | [3] 0.6%

Cn1c(=O)[nH]c(=O)c2c1nc(Br)n2CCCO
inactive: [1] 2.3% | [2] 0.7% | [3] -5.7%

CCCCOC(=O)c1ccc(N)cc1
inactive: [1] 3.6% | [2] -1.1% | [3] 2.2%

COc1cccc(-n2c(C)c3c(OC)cccc(=O)c3c2C)c1
inactive: [1] -8.1% | [2] -0.7% | [3] -13.5%

CC(C)(C)N1NC2(CCCCC2)NC1=S
inactive: [1] 4.9% | [2] -1.4% | [3] -1.4%

CC[N+]1(CC)CC2=Cc3ccccc3CC2C1 (centres undefined)
inactive: [1] -1.1% | [2] 0% | [3] 3%

C=CCOC(=O)C1=C(C)NC(=O)NC1/C=C/c1ccccc1OC (centres undefined)
inactive: [1] 1% | [2] 0.4% | [3] -0.8%

CCc1ccc(CN(C)Cc2nc(Cc3ccccc3)no2)nc1
inactive: [1] 1.4% | [2] 0.5% | [3] 1.2%

COc1ccccc1C(=O)Oc1ccc2c(c1)O/C(=C\c1ccncc1)C2=O
inactive: [1] -0.7% | [2] 0.7% | [3] -8.2%

O=C(/C=C/c1ccc2c(c1)OCO2)NCc1ccc(F)cc1
inactive: [1] -14.5% | [2] -2.4% | [3] -3.4%

CC(C)(C)NCC(O)COc1cccc2c1C[C@H](O)[C@H](O)C2 (some centres undefined)
inactive: [1] -2.3% | [2] 0.4% | [3] 1.6%

COc1ccc2c(c1)C(=O)CC(c1ccccc1F)O2 (centres undefined)
inactive: [1] 1.4% | [2] -0.4% | [3] -0.9%

COc1cc(CO)ccc1OCc1nnnn1-c1ccc(C)cc1
inactive: [1] -0.2% | [2] -1% | [3] -8.2%
